Results filed as inconclusive are left out. A call without a number means that no potency is given here. Unmarked numbers belong to inactive results. Active and inactive are the calls of the source. Calls follow the shape of the dose curve; as a rule, active = well fitted cell-killing curve with a large enough effect; inconclusive = small, poorly fitted or top-dose-only effect, or effect the other way; inactive = flat fitted curve, though single readings scatter.
Assays:
Assay in all cases: Primary qHTS to identify gynecologic anti-cancer compounds using libraries of approved drugs and bioactive compounds (AID 1345084); also: nearly all actives have a fitted effect of over 55% in size
C33A = settings: Gynecologic cancer cell panel viability, ATPlite luminescence, 48 h; series mostly up to 57.5 µM
Outline: (§1)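 Cell viability after 48 h drug treatment, ATPlite luminescence readout; five doses.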

CAOV3 = settings: Gynecologic cancer cell panel viability, ATPlite luminescence, 48 h; series mostly up to 57.5 µM
Outline: as §1

CASKI = settings: Gynecologic cancer cell panel viability, ATPlite luminescence, 48 h; series mostly up to 57.5 µM
Outline: as §1

Es-2 = settings: Gynecologic cancer cell panel viability, ATPlite luminescence, 48 h; series mostly up to 57.5 µM
Outline: as §1

HeLa = settings: Gynecologic cancer cell panel viability, ATPlite luminescence, 48 h; series mostly up to 57.5 µM
Outline: as §1

Hek293T = settings: Gynecologic cancer cell panel viability, ATPlite luminescence, 48 h, control line for the selectivity index; series mostly up to 57.5 µM
Outline: as §1

JEG-3 = settings: Gynecologic cancer cell panel viability, ATPlite luminescence, 48 h; series mostly up to 57.5 µM
Outline: as §1

OV90 = settings: Gynecologic cancer cell panel viability, ATPlite luminescence, 48 h; series mostly up to 57.5 µM
Outline: as §1

PA-1 = settings: Gynecologic cancer cell panel viability, ATPlite luminescence, 48 h; series mostly up to 57.5 µM
Outline: as §1

SKOV3 = settings: Gynecologic cancer cell panel viability, ATPlite luminescence, 48 h; series mostly up to 57.5 µM
Outline: as §1

Tov-21-G = settings: Gynecologic cancer cell panel viability, ATPlite luminescence, 48 h; series mostly up to 57.5 µM
Outline: as §1

Tov112D = settings: Gynecologic cancer cell panel viability, ATPlite luminescence, 48 h; series mostly up to 57.5 µM
Outline: as §1
Potency is read from the fitted curve at half-maximal effect.

`O=C(O)C(O[C@@H]1O[C@H](CO[C@@H]2O[C@H](CO)[C@@H](O)[C@H](O)[C@H]2O)[C@@H](O)[C@H](O)[C@H]1O)c1ccccc1` (some centres undefined) was tested. Which Potency (C33A) did it give?
The Potency was “inactive”.

And the Potency (CAOV3)?
Its Potency is “inactive”.

And the Potency (CASKI)?
Its Potency is “inactive”.

And the Potency (Es-2)?
Its Potency is “inactive”.

And the Potency (HeLa)?
The Potency was “inactive”.

And the Potency (Hek293T)?
Its Potency is “inactive”.

And the Potency (JEG-3)?
Its Potency is “inactive”.

And the Potency (OV90)?
The Potency was “inactive”.

What about the Potency (PA-1) of the same compound?
Its Potency is “inactive”.

And the Potency (SKOV3)?
The Potency was “inactive”.

What about the Potency (Tov-21-G) of the same compound?
The Potency was “inactive”.

And the Potency (Tov112D)?
Its Potency is “inactive”.

`CC(=O)O[C@@H]1[C@@H](O)[C@H](C)O[C@@H](O[C@H]2[C@@H]3C=CO[C@@H](O[C@@H]4O[C@H](CO)[C@@H](O)[C@H](O)[C@H]4O)[C@@H]3[C@@]3(CO)O[C@@H]23)[C@@H]1OC(=O)/C=C/c1ccccc1` was tested. Which Potency (C33A) did it give?
The Potency was “inactive”.

And the Potency (CAOV3)?
Its Potency is “inactive”.

What about the Potency (CASKI) of the same compound?
Its Potency is “inactive”.

And the Potency (Es-2)?
The Potency was “inactive”.

What about the Potency (HeLa) of the same compound?
Its Potency is “inactive”.

And the Potency (Hek293T)?
Its Potency is “inactive”.

What about the Potency (JEG-3) of the same compound?
Its Potency is “inactive”.

What about the Potency (OV90) of the same compound?
The Potency was “inactive”.

And the Potency (PA-1)?
Its Potency is “inactive”.

And the Potency (SKOV3)?
Its Potency is “inactive”.

And the Potency (Tov-21-G)?
The Potency was “inactive”.

And the Potency (Tov112D)?
The Potency was “inactive”.

For `C=CCC1=C[C@]2(OC)[C@H](C)[C@@H](c3ccc(O)c(OC)c3)O[C@]2(OC)CC1=O`, which Potency (C33A) is on record?
The Potency was “inactive”.

What about the Potency (CAOV3) of the same compound?
Its Potency is “inactive”.

And the Potency (CASKI)?
Its Potency is “inactive”.

What about the Potency (Es-2) of the same compound?
Its Potency is “inactive”.

And the Potency (HeLa)?
Its Potency is “inactive”.

And the Potency (Hek293T)?
Its Potency is “inactive”.

And the Potency (JEG-3)?
The Potency was “inactive”.

What about the Potency (OV90) of the same compound?
The Potency was “inactive”.

And the Potency (PA-1)?
Its Potency is “inactive”.

And the Potency (SKOV3)?
Its Potency is “inactive”.

And the Potency (Tov-21-G)?
The Potency was “inactive”.

And the Potency (Tov112D)?
The Potency was “inactive”.

For `CC(C)=C/C=C\[C@H](C)[C@H]1CC[C@]2(C)C[C@@H]3C(C)=CC(=O)C3/C(CO)=C\C[C@@H]12` (some centres undefined), which Potency (C33A) is on record?
Its Potency is “inactive”.

What about the Potency (CAOV3) of the same compound?
Its Potency is “inactive”.

And the Potency (CASKI)?
The Potency was “inactive”.

And the Potency (Es-2)?
The Potency was “inactive”.

What about the Potency (HeLa) of the same compound?
Its Potency is “inactive”.

And the Potency (Hek293T)?
The Potency was “inactive”.

What about the Potency (JEG-3) of the same compound?
Its Potency is “inactive”.

What about the Potency (OV90) of the same compound?
Its Potency is “inactive”.

And the Potency (PA-1)?
Its Potency is “inactive”.

What about the Potency (SKOV3) of the same compound?
The Potency was “inactive”.

What about the Potency (Tov-21-G) of the same compound?
The Potency was “inactive”.

What about the Potency (Tov112D) of the same compound?
Its Potency is “inactive”.

For `CC(=O)O[C@@H]1[C@@H](CO)O[C@@](CO)(O[C@H]2O[C@H](COC(=O)/C=C/c3ccccc3)[C@@H](O)[C@H](O)[C@H]2O)[C@H]1O`, which Potency (C33A) is on record?
The Potency was “inactive”.

And the Potency (CAOV3)?
Its Potency is “inactive”.

What about the Potency (CASKI) of the same compound?
Its Potency is “inactive”.

And the Potency (Es-2)?
The Potency was “inactive”.

And the Potency (HeLa)?
The Potency was “inactive”.

What about the Potency (Hek293T) of the same compound?
Its Potency is “inactive”.

And the Potency (JEG-3)?
The Potency was “inactive”.

And the Potency (OV90)?
Its Potency is “inactive”.

And the Potency (PA-1)?
The Potency was “inactive”.

And the Potency (SKOV3)?
Its Potency is “inactive”.

And the Potency (Tov-21-G)?
The Potency was “inactive”.

What about the Potency (Tov112D) of the same compound?
The Potency was “inactive”.

`C=C(F)c1sc(CNCCCNc2cc(=O)c3ccccc3[nH]2)c(C)c1Br` was tested. Which Potency (C33A) did it give?
The Potency was “inactive”.

What about the Potency (CAOV3) of the same compound?
The Potency was “inactive”.

What about the Potency (CASKI) of the same compound?
Its Potency is “inactive”.

What about the Potency (Es-2) of the same compound?
Its Potency is “inactive”.

What about the Potency (HeLa) of the same compound?
Its Potency is “inactive”.

What about the Potency (Hek293T) of the same compound?
Its Potency is “inactive”.

What about the Potency (JEG-3) of the same compound?
Its Potency is “inactive”.

What about the Potency (OV90) of the same compound?
The Potency was “inactive”.

And the Potency (PA-1)?
The Potency was “inactive”.

What about the Potency (SKOV3) of the same compound?
The Potency was “inactive”.

And the Potency (Tov-21-G)?
Its Potency is “inactive”.

And the Potency (Tov112D)?
The Potency was “inactive”.

`COc1ccc2nc(S(=O)(=O)Cc3ncc(C)c(OC)c3C)[nH]c2c1` was tested. Which Potency (C33A) did it give?
The Potency was “inactive”.

What about the Potency (CAOV3) of the same compound?
The Potency was “inactive”.

What about the Potency (CASKI) of the same compound?
The Potency was “inactive”.

What about the Potency (Es-2) of the same compound?
Its Potency is “inactive”.

And the Potency (HeLa)?
The Potency was “inactive”.

What about the Potency (Hek293T) of the same compound?
Its Potency is “inactive”.

What about the Potency (JEG-3) of the same compound?
The Potency was “inactive”.

What about the Potency (OV90) of the same compound?
Its Potency is “inactive”.

And the Potency (PA-1)?
The Potency was “inactive”.

What about the Potency (SKOV3) of the same compound?
The Potency was “inactive”.

And the Potency (Tov-21-G)?
Its Potency is “inactive”.

What about the Potency (Tov112D) of the same compound?
The Potency was “inactive”.

With `C[C@H]1C(=O)N2c3ccccc3[C@@]3(O)C[C@@H]4C(=O)N[C@](C)(c5nc6ccccc6c(=O)n54)N1[C@@H]23` as the compound, how does the Potency (C33A) read?
The Potency was “inactive”.

And the Potency (CAOV3)?
The Potency was “inactive”.

And the Potency (CASKI)?
Its Potency is “inactive”.

And the Potency (Es-2)?
Its Potency is “inactive”.

What about the Potency (HeLa) of the same compound?
The Potency was “inactive”.

What about the Potency (Hek293T) of the same compound?
Its Potency is “inactive”.

And the Potency (JEG-3)?
The Potency was “inactive”.

What about the Potency (OV90) of the same compound?
The Potency was “inactive”.

And the Potency (PA-1)?
Its Potency is “inactive”.

What about the Potency (SKOV3) of the same compound?
The Potency was “inactive”.

What about the Potency (Tov-21-G) of the same compound?
The Potency was “inactive”.

What about the Potency (Tov112D) of the same compound?
The Potency was “inactive”.

What does the source list for `COc1c/c(=C2\C=c3ccccc3=N2)[nH]/c1=C\c1[nH]c(C)cc1C`?
Potency (C33A): 1.41 µM (active); Potency (CAOV3): 10 µM (active); Potency (CASKI): 12.6 µM (active); Potency (Es-2): 2.51 µM (active); Potency (HeLa): 10 µM (active); Potency (Hek293T): 6.31 µM (active); Potency (JEG-3): 7.94 µM (active); Potency (OV90): 2.24 µM (active); Potency (PA-1): 2 µM (active); Potency (SKOV3): 10 µM (active); Potency (Tov-21-G): 14.1 µM (active); Potency (Tov112D): 3.55 µM (active)

Which Potency (C33A) does the source give for `CC1CCC2(CO)C(C(=O)O)=CCCC2C1(C)CCc1ccoc1` (centres undefined) here?
The Potency was “inactive”.

And the Potency (CAOV3)?
Its Potency is “inactive”.

And the Potency (CASKI)?
The Potency was “inactive”.

What about the Potency (Es-2) of the same compound?
Its Potency is “inactive”.

And the Potency (HeLa)?
The Potency was “inactive”.

And the Potency (Hek293T)?
Its Potency is “inactive”.

And the Potency (JEG-3)?
Its Potency is “inactive”.

And the Potency (OV90)?
Its Potency is “inactive”.

And the Potency (PA-1)?
Its Potency is “inactive”.

And the Potency (SKOV3)?
Its Potency is “inactive”.

And the Potency (Tov-21-G)?
The Potency was “inactive”.

What about the Potency (Tov112D) of the same compound?
Its Potency is “inactive”.

What does the source list for `C[C@@H]1O[C@@H](O[C@H]2[C@H](OC(=O)[C@]34CCC(C)(C)C[C@H]3C3=CCC5[C@@]6(C)C[C@H](O)[C@H](O[C@@H]7O[C@H](CO)[C@@H](O)[C@H](O)[C@H]7O)[C@@](C)(CO)C6[C@H](O)C[C@@]5(C)[C@]3(C)C[C@H]4O)OC[C@H](O)[C@@H]2O)[C@H](O)[C@H](O)[C@H]1O[C@@H]1OC[C@@H](O)[C@H](O[C@H]2OC[C@](O)(CO)[C@H]2O)[C@H]1O` (some centres undefined)?
activity change, negative = cytotoxicity (C33A): 6.39% [at 6.55 µM]; activity change, negative = cytotoxicity (CAOV3): 27.3% [at 6.55 µM]; activity change, negative = cytotoxicity (CASKI): -4.03% [at 6.55 µM]; activity change, negative = cytotoxicity (Es-2): 1.52% [at 6.55 µM]; activity change, negative = cytotoxicity (HeLa): 19.6% [at 6.55 µM]; activity change, negative = cytotoxicity (Hek293T): -3.35% [at 6.55 µM]; activity change, negative = cytotoxicity (JEG-3): 13.7% [at 6.55 µM]; activity change, negative = cytotoxicity (OV90): -6.86% [at 6.55 µM]; activity change, negative = cytotoxicity (PA-1): 24.7% [at 6.55 µM]; activity change, negative = cytotoxicity (SKOV3): 19.1% [at 6.55 µM]; activity change, negative = cytotoxicity (Tov-21-G): 8.26% [at 6.55 µM]; activity change, negative = cytotoxicity (Tov112D): 8.3% [at 6.55 µM]

How did the Potency (C33A) turn out when `COc1ccc(Cl)c(Nc2nc3ccccc3nc2NS(=O)(=O)c2cccc(NC(=O)C(C)(C)N)c2)c1` was run?
The Potency was “inactive”.

And the Potency (CAOV3)?
Its Potency is “inactive”.

And the Potency (CASKI)?
The Potency was “inactive”.

And the Potency (Es-2)?
The Potency was “inactive”.

What about the Potency (HeLa) of the same compound?
The Potency was “inactive”.

What about the Potency (Hek293T) of the same compound?
Its Potency is “inactive”.

And the Potency (JEG-3)?
Its Potency is “inactive”.

And the Potency (OV90)?
Its Potency is “inactive”.

And the Potency (PA-1)?
Its Potency is “inactive”.

And the Potency (SKOV3)?
The Potency was “inactive”.

What about the Potency (Tov-21-G) of the same compound?
The Potency was “inactive”.

What about the Potency (Tov112D) of the same compound?
Its Potency is “inactive”.

Reference: PubChem BioAssay (NCATS)
